This note sets out measurements from PubChem BioAssay (EPA / NIEHS).

“And” between values parts separate entries of the source, which are not always exact repeats. Identical values can stand only once. More than one record can exist for a structure, and the calls need not agree. The source made the active and inactive calls. How the source made its calls: active means hit-call score of the fitted dose curve at least 0.9, where 1 is the maximum; inactive means score below 0.9.

In general, AC50 refers to the concentration giving half of the maximal activity seen.

Read-out in the assay: Interleukin-8 (IL8), CXCL8 (gene 3576)
Put plainly: BSK_BF4T_IL8: BioMAP Diversity Plus: BF4T Assay for Interleukin-8 (IL8) Biomarker Activity (AID 2284263). As to conditions: primary human bronchial epithelial cells with fibroblasts. The procedure:
BSK_BF4T is a cell-based, multiplexed-readout assay that uses bronchial epithelial cells and dermal fibroblasts, a human vascular primary cell, with measurements taken at 24 hours after chemical dosing in a microplate: 96-well plate.BSK_BF4T_IL8 is an assay component measured in the BSK_BF4T assay. It measures IL-8 antibody related to regulation of gene expression using ELISA technology.Data from the assay component BSK_BF4T_IL8 was analyzed at the endpoint, BSK_BF4T_IL8, in the positive analysis fitting direction relative to DMSO as the negative control and baseline of activity. Using a type of binding reporter, gain or loss-of-signal activity can be used to understand protein changes. To generalize the intended target to other relatable targets, this assay endpoint is annotated to the 'cytokine' intended target family, where the subfamily is 'interleukins'.
The levels of cell surface (or secreted, indicated by the prefix "s") biomarker endpoints were measured by ELISA. Overt cytotoxicity to cells in confluent adherent cultures (all systems other than the BT system) was assessed by measuring total protein levels using sulforhodamine B (SRB) staining in parallel cultures at the time of biomarker measurements, indicated as SRB endpoints. For proliferation assays for adherent cell types, individual cell types are cultured at sub-confluence and relative cell numbers quantified by SRB staining at time points optimized for each system (48 h: 3C and CASM3C systems; 72 h: BT and HDF3CGF systems; 96 h: SAg system). SRB was performed by staining cells with 0.1% SRB after fixation with 10% TCA and reading wells at 560 nm.Viability and proliferation of PBMC (T cells) was quantified by Alamar Blue reduction for the SAg and BT systems. For PBMC viability (referred to as PBMC Cytotoxicity within the assay endpoint names), cells were plated (75,000/well in a 96-well plate) and then chemical samples added for 1 h before addition of activators, SEB and TSST-1 (20 ng/mL final concentration each). Cells were incubated for 90 h. Then, Alamar Blue (20 uL/well) (Invitrogen, Cat DAL1100) was added for 6 h, and the plates were read with a fluorescence microplate reader at 546/580 nm (excitation/emission). For PBMC proliferation, cells were plated and activated as above but incubated for only 16 h prior to addition of Alamar Blue. Plates were read after 6 h.
Take `CN(CCO)S(=O)(=O)C(F)(F)C(F)(F)C(F)(F)C(F)(F)C(F)(F)C(F)(F)C(F)(F)C(F)(F)F`: the AC50 was 0.0245 µM (active) and the result was inactive.
For the compound `O=P(O)(O)CCC(F)(F)C(F)(F)C(F)(F)C(F)(F)C(F)(F)C(F)(F)F`, the outcome was inactive.
Turning to `OCC(F)(F)C(F)(F)C(F)(F)C(F)(F)C(F)(F)C(F)(F)C(F)(F)C(F)(F)C(F)(F)C(F)(F)C(F)(F)F`, the result was inactive.
Turning to `O=C(O)CCC(F)(F)C(F)(F)C(F)(F)C(F)(F)C(F)(F)F`, the outcome was inactive.
In the case of `CN(Cc1cnc2nc(N)nc(N)c2n1)c1ccc(C(=O)N[C@@H](CCC(=O)O)C(=O)O)cc1`, the outcome was inactive and the AC50 was 2.65 µM (active).
With `C=CC(=O)OCCC(F)(F)C(F)(F)C(F)(F)C(F)(F)C(F)(F)C(F)(F)C(F)(F)C(F)(F)F`, the outcome was inactive.
`O=C(CC(=O)C(F)(F)C(F)(F)C(F)(F)F)c1cccs1`: the AC50 was 52.8 µM (active) and 55.1 µM (active).
As for `O=C(O)CCC(F)(F)C(F)(F)C(F)(F)C(F)(F)C(F)(F)C(F)(F)F`, the outcome was inactive.
In the case of `O=S(=O)(O)C(F)(F)C(F)(F)C(F)(F)C(F)(F)C(F)(F)C(F)(F)C(F)(F)C(F)(F)C(F)(F)C(F)(F)F`, the AC50 was 2.65 µM (active) and 6.99 µM (active).
Consider `O=C(O)C(F)(F)OC(F)(F)C(F)(F)OC(F)(F)C(F)(F)OC(F)(F)C(F)(F)C(F)(F)C(F)(F)F`, for which the AC50 was 53.7 µM (active) and the outcome was inactive.
For the compound `O=P(O)(O)CCC(F)(F)C(F)(F)C(F)(F)C(F)(F)C(F)(F)C(F)(F)C(F)(F)C(F)(F)F`, the result was inactive.
